Results taken from PubChem BioAssay (EPA / NIEHS).
Active and inactive are the calls of the source. The calls were made as follows: active = hit-call score of the fitted dose curve at least 0.9, where 1 is the maximum; inactive = score below 0.9.

How the values were obtained:
Details in all cases: mRNA level, 48 h; actives raise or lower the signal
[1] = read-out: growth arrest and DNA damage 45 (GADD45B), GADD45B (gene 4616); test: LTEA_HepaRG_GADD45B: Life Technologies and Expression Analysis (LTEA) Assay for growth arrest and DNA damage 45 (GADD45B) using HepaRG (AID 2283461)
Outline: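 Values are bidirectional concentration-response fits against 0.5% DMSO controls. Underlying data: qRT-PCR mRNA levels in human HepaRG liver cells treated 48 h in serum-free induction medium, eight concentrations topping at 100 uM.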

[2] = read-out: ABC Transporter (ABCC3), ABCC3 (gene 8714); test: LTEA_HepaRG_ABCC3: Life Technologies and Expression Analysis (LTEA) Assay for ABC Transporter (ABCC3) using HepaRG (AID 2283462)
Outline: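 Differentiated HepaRG liver cells receive test chemicals at eight concentrations (max 100 uM) for 48 h. Expression of ABCC3 is quantified by qRT-PCR against ACTB, GAPDH and POLR2A, and activity is fitted in both directions against the DMSO control.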

[3] = read-out: ABC Transporter (ABCB11), ABCB11 (gene 8647); test: LTEA_HepaRG_ABCB11: Life Technologies and Expression Analysis (LTEA) Assay for ABC Transporter (ABCB11) using HepaRG (AID 2283463)
Outline: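 ABCB11 transcript levels are read by Fluidigm TaqMan qRT-PCR after 48 h chemical treatment of human HepaRG cells. Concentrations span 100 uM downward in half-log steps with 0.5% DMSO; gain or loss is fitted against DMSO controls.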

[4] = read-out: ABC Transporter (ABCC2), ABCC2 (gene 1244); test: LTEA_HepaRG_ABCC2: Life Technologies and Expression Analysis (LTEA) Assay for ABC Transporter (ABCC2) using HepaRG (AID 2283464)
Outline: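 Gene expression of ABCC2 was determined by qRT-PCR in HepaRG cells exposed 48 h to chemicals (highest 100 uM, half-log dilutions). Activity was fitted in both directions relative to 0.5% DMSO vehicle.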

[5] = read-out: Broad substrate specificity ATP-binding cassette transporter ABCG2 (Homo sapiens) (UniProt Q9UNQ0); test: LTEA_HepaRG_ABCG2: Life Technologies and Expression Analysis (LTEA) Assay for ABC Transporter (ABCG2) using HepaRG (AID 2283465)
Outline: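 Read-out is ABCG2 mRNA induction or loss quantified by qRT-PCR after 48 h chemical treatment of human HepaRG cells, normalized to three housekeeping genes. Concentrations reached 100 uM top in half-log steps; fitting was bidirectional against 0.5% DMSO.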

[6] = read-out: Peroxisomal acyl-coenzyme A oxidase 1 (ACOX1) gene, ACOX1 (gene 51); test: LTEA_HepaRG_ACOX1: Life Technologies and Expression Analysis (LTEA) Assay for Peroxisomal acyl-coenzyme A oxidase 1 (ACOX1) gene using HepaRG (AID 2283467)
Outline: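 Measured by qRT-PCR against three housekeeping genes: ACOX1 transcript change in human HepaRG cells after 48 h dosing. Concentrations ran up to 100 uM in half-log steps. Curves were fitted bidirectionally relative to 0.5% DMSO.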

[7] = read-out: Alkaline Phosphatase, Placental (ALPP) gene, ALPP (gene 250); test: LTEA_HepaRG_ALPP: Life Technologies and Expression Analysis (LTEA) Assay for Alkaline Phosphatase, Placental (ALPP) gene using HepaRG (AID 2283468)
Outline: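 Expression of ALPP was quantified by qRT-PCR against three housekeeping genes in human HepaRG cultures treated for 48 h with an eight-point concentration series up to 100 uM. Activity in either direction was fitted relative to 0.5% DMSO.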

[8] = read-out: Bcl-2 (BAD) gene, BAD (gene 572); test: LTEA_HepaRG_BAD: Life Technologies and Expression Analysis (LTEA) Assay for Bcl-2 (BAD) gene using HepaRG (AID 2283469)
Outline: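 BAD transcript change, measured by qRT-PCR against three housekeeping genes and fitted in both directions relative to 0.5% DMSO, after 48 h chemical treatment of human HepaRG liver cells at concentrations up to 100 uM.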

[9] = read-out: Bcl-2 (BAX) gene, BAX (gene 581); test: LTEA_HepaRG_BAX: Life Technologies and Expression Analysis (LTEA) Assay for Bcl-2 (BAX) gene using HepaRG (AID 2283470)
Outline: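 HepaRG (human liver), 48 h exposure, duplicate wells. 8-pt curve, half-log from 100 uM, 0.5% DMSO. BAX transcript by TaqMan qRT-PCR; ACTB/GAPDH/POLR2A normalization; gain or loss vs DMSO baseline.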

[10] = read-out: adenosine kinase (ADK) gene, ADK (gene 132); test: LTEA_HepaRG_ADK: Life Technologies and Expression Analysis (LTEA) Assay for adenosine kinase (ADK) gene using HepaRG (AID 2283471)
Outline: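 Following 48 h exposure of HepaRG cells in 0.5% DMSO (top concentration 100 uM, duplicate wells), ADK mRNA induction or suppression was measured by qRT-PCR, normalised to ACTB/GAPDH/POLR2A, and fitted bidirectionally relative to vehicle.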

[11] = read-out: Alpha-fetoprotein (AFP) gene, AFP (gene 174); test: LTEA_HepaRG_AFP: Life Technologies and Expression Analysis (LTEA) Assay for Alpha-fetoprotein (AFP) gene using HepaRG (AID 2283472)
Outline: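 HepaRG, single lot; 48 h post-plating -> serum-free induction medium; cpd 8-pt, 100 uM top, half-log, 0.5% DMSO, duplicate, 48 h. RNA -> qRT-PCR AFP, norm ACTB/GAPDH/POLR2A. Bidirectional fit vs DMSO.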

BCL2L11 (gene 10018) = test: LTEA_HepaRG_BCL2L11: Life Technologies and Expression Analysis (LTEA) Assay for Bcl-2 (BCL2L11) gene using HepaRG (AID 2283473)
Outline: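 Cells were plated, cultured 48 h, switched to serum-free induction medium, then dosed in duplicate for 48 h at eight half-log concentrations up to 100 uM. Lysates underwent RNA isolation and TaqMan qRT-PCR; gain or loss versus DMSO was fitted.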

[12] = read-out: Apoptosis regulator Bcl-2 (Homo sapiens) (UniProt P10415); test: LTEA_HepaRG_BCL2: Life Technologies and Expression Analysis (LTEA) Assay for Bcl-2 gene using HepaRG (AID 2283475)
Outline: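 HepaRG, plated 48 h then switched to serum-free induction medium; dosed 48 h, 8 conc. (max 100 uM, half-log steps), duplicate, 0.5% DMSO. Lysis in RLT, RNA isolated, TaqMan qRT-PCR for BCL2; ACTB/GAPDH/POLR2A normalisation; bidirectional fit vs DMSO.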

[13] = read-out: Bcl-2 (BID) gene, BID (gene 637); test: LTEA_HepaRG_BID: Life Technologies and Expression Analysis (LTEA) Assay for Bcl-2 (BID) gene using HepaRG (AID 2283476)
Outline: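 Transcript levels of BID, measured by qRT-PCR and normalized to three housekeeping genes, were fitted bidirectionally against DMSO controls. Cells were HepaRG, dosed 48 h at up to 100 uM.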

Caspase-3 (Homo sapiens) = Caspase-3 (Homo sapiens) (UniProt P42574); test: LTEA_HepaRG_CASP3: Life Technologies and Expression Analysis (LTEA) Assay for cysteine-aspartic acid protease (CASP3) using HepaRG (AID 2283477)
Outline: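 In HepaRG liver cells dosed for 48 h at up to 100 uM (eight-point, duplicate), CASP3 expression changes are scored by qRT-PCR. Activity is fitted in both directions with 0.5% DMSO as baseline.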

[14] = read-out: Cytochrome P450 (CYP24A1), CYP24A1 (gene 1591); test: LTEA_HepaRG_CYP24A1: Life Technologies and Expression Analysis (LTEA) Assay for Cytochrome P450 (CYP24A1) using HepaRG (AID 2283478)
Outline: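 Human liver HepaRG cultures receive each chemical for 48 h across an eight-point half-log series topping at 100 uM in 0.5% DMSO. Induction or suppression of CYP24A1 mRNA is scored relative to vehicle after housekeeping-gene normalization.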

[15] = read-out: Cytochrome P450 (CYP1A2), CYP1A2 (gene 1544); test: LTEA_HepaRG_CYP1A2: Life Technologies and Expression Analysis (LTEA) Assay for Cytochrome P450 (CYP1A2) using HepaRG (AID 2283479)
Outline: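 Assesses CYP1A2 mRNA in human HepaRG liver cells after 48 h chemical exposure at up to 100 uM. Values come from qRT-PCR with bidirectional curve fitting relative to DMSO.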

[16] = read-out: cysteine-aspartic acid protease (CASP8), CASP8 (gene 841); test: LTEA_HepaRG_CASP8: Life Technologies and Expression Analysis (LTEA) Assay for cysteine-aspartic acid protease (CASP8) using HepaRG (AID 2283480)
Outline: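 HepaRG, 48 h exposure, duplicate wells; 8 conc, half-log from 100 uM, 0.5% DMSO. Serum-free induction medium. CASP8 mRNA by TaqMan qRT-PCR, norm. ACTB/GAPDH/POLR2A; gain/loss fitted vs DMSO.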

[17] = read-out: Apolipoprotein A-V (APOA5) gene, APOA5 (gene 116519); test: LTEA_HepaRG_APOA5: Life Technologies and Expression Analysis (LTEA) Assay for Apolipoprotein A-V (APOA5) gene using HepaRG (AID 2283474)
Outline: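 Human liver HepaRG cells are treated 48 h with test chemicals (100 uM top, half-log dilutions, 0.5% DMSO). APOA5 mRNA induction or loss is measured by qRT-PCR relative to vehicle.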

[18] = read-out: ATP-citrate lyase (ACLY), ACLY (gene 47); test: LTEA_HepaRG_ACLY: Life Technologies and Expression Analysis (LTEA) Assay for ATP-citrate lyase (ACLY) using HepaRG (AID 2283466)
Outline: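 HepaRG, 48 h exposure, 8-pt half-log dilutions (top 100 uM), 0.5% DMSO. Readout: ACLY mRNA, TaqMan qRT-PCR, housekeeping-normalized (ACTB/GAPDH/POLR2A). Bidirectional curve fit vs DMSO.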

Measured: AC50

Chain of Caspase-3 (Homo sapiens) (P42574 whole entry, looked up): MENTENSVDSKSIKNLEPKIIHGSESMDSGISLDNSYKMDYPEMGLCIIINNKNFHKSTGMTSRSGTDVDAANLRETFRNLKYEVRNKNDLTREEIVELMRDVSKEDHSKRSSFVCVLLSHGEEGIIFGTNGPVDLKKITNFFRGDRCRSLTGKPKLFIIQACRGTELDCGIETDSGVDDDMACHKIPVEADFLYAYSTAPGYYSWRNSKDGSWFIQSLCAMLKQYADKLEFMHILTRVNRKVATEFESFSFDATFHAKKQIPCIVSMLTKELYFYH
Chain of Apoptosis regulator Bcl-2 (Homo sapiens) (P10415 whole entry, looked up): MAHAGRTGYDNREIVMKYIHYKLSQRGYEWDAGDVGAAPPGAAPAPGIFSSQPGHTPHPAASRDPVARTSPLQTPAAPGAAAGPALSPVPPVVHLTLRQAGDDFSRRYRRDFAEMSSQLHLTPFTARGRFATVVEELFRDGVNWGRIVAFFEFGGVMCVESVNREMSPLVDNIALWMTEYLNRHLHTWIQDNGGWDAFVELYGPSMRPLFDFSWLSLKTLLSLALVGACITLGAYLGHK
Chain of Broad substrate specificity ATP-binding cassette transporter ABCG2 (Homo sapiens) (Q9UNQ0 whole entry, looked up): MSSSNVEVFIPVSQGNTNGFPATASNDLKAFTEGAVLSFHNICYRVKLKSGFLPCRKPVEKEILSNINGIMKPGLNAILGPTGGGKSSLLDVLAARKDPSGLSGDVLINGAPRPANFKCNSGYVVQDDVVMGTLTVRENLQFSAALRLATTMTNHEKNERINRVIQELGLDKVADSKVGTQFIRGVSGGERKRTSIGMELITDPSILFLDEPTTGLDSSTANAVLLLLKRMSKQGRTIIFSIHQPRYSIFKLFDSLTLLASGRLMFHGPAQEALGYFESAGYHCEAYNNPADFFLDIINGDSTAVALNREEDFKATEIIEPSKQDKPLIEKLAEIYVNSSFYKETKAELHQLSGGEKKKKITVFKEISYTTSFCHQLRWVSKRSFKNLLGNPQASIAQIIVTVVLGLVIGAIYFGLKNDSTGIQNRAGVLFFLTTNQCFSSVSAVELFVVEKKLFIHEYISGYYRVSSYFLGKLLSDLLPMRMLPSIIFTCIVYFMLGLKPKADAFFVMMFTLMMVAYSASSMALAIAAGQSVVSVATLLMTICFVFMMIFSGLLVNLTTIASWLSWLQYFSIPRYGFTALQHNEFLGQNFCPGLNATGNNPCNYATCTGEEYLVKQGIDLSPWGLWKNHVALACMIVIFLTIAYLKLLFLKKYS

CCOC(=O)CCC(=O)OCC
active: [10] 79.3 µM | [16] 87.3 µM
not listed: [17] | [18]
inactive: all other assays above

CCCCCCCCCCCCCO
not listed: [1] | [9] | [18]
inactive: all other assays above

Cc1ccc(N(C)C)cc1
active: [15] 23.9 µM
not listed: [1] | [9] | [13] | [18]
inactive: all other assays above

Cc1c(C(=O)O)c(O)cc2c1C(=O)c1c(O)c([C@@H]3O[C@H](CO)[C@@H](O)[C@H](O)[C@H]3O)c(O)c(O)c1C2=O
not listed: [1] | [9] | [18]
inactive: all other assays above

Nc1ccccc1N
active: [2] 71.9 µM | [4] 71 µM | [6] 62.3 µM | [9] 40.6 µM | [10] 85.7 µM | [11] 72 µM | BCL2L11 (gene 10018) 50 µM | [15] 2.19 µM
not listed: [1] | [3] | [17] | [18]
inactive: all other assays above

C=CCc1ccc(O)c(OC)c1
not listed: [1] | [17] | [18]
inactive: all other assays above

OC[C@@H](O)[C@@H](O)[C@H](O)[C@H](O)CO
not listed: [1] | [13] | [18]
inactive: all other assays above

CCCCc1ccc2c(n1)[C@@H](c1ccc(OC)cc1C[C@H](C)C(=O)O)[C@H](C(=O)O)[C@H]2c1ccc2c(c1)OCO2
not listed: [1] | [9]
inactive: all other assays above

O=[N+]([O-])C(CO)(CO)CO
active: [15] 28.6 µM
not listed: [1] | [17] | [18]
inactive: all other assays above

Cc1ccccc1Cl
not listed: [1] | [9] | [18]
inactive: all other assays above

NS(=O)(=O)c1cc2c(cc1Cl)NCNS2(=O)=O
not listed: [1] | [9] | [15]
inactive: all other assays above

COc1ccc(C)cc1N
not listed: [1] | [18]
inactive: all other assays above

CCCCOC(=O)CCCCCCCCC(=O)OCCCC
not listed: [1] | [9]
inactive: all other assays above

Cc1ccc(C)c(O)c1C
active: [15] 50 µM
not listed: [1] | [9] | [13] | [18]
inactive: all other assays above

CCCCCCCCCCC
not listed: [1] | Caspase-3 (Homo sapiens) | [17] | [18]
inactive: all other assays above
